This test is described as follows: modulators of mitochondrial supercomplex assembly, cell-based, luminescence, Hoechst nuclei count (AID 1645838).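 As to all read-outs here: control cybrid cells.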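 As to z-score: higher means more mitochondrial supercomplex formation.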 The conditions noted are these: Cells, luminescence/Hoechst cell count ratio, supercomplex reporter; for z-score: stronger effect = higher value; for cell count: measured here: cell number, Hoechst nuclei count.
[1] abbreviates: library stock concentration (final well concentration not given) 46 uM.
[2] abbreviates: library stock concentration (final well concentration not given) 278 uM.
Setting [3] is: library stock concentration (final well concentration not given) 1.67 mM.
Where [4] appears, read: library stock concentration (final well concentration not given) 10 mM.
Setting [5] is: library stock concentration (final well concentration not given) 80 uM.
Setting [6] is: library stock concentration (final well concentration not given) 400 uM.
Where [7] appears, read: library stock concentration (final well concentration not given) 2 mM.

In all, about 2,000 compounds went through this assay and about 100 (5%) were called active. Rule as the data show it: active = z-score above about 2; inactive = the rest. Only a selection was taken, and actives are over-represented in it overall.

For the compound `Cc1ccc(C(=O)Nc2ccc(Oc3cc4cnn(C)c4cc3-c3cn[nH]c3)c(F)c2)c(=O)n1-c1ccc(F)cc1`, the z-score was -0.888 (inactive) under setting [1], -0.95 (inactive) under setting [2], -1.73 (inactive) under setting [3] and -2.48 (inactive) under setting [4]. Further, the cell count came to 7640 under setting [1], 6950 under setting [2], 7070 under setting [3] and 6390 under setting [4].

`CC/C=C\C/C=C\C/C=C\C/C=C\C/C=C\CCCC(=O)O[C@H](COCCCCCCCCCCCCCCCC)COP(=O)([O-])OCC[N+](C)(C)C`: the z-score was -1.23 (inactive) and the cell count was 5300.

As for `CCCCC[C@H](O)/C=C/[C@@H]1[C@@H](C/C=C\CCCC(=O)NC(CO)CO)[C@@H](O)C[C@H]1O`, the z-score was -0.166 (inactive) and the cell count came out at 5460.

In the case of `CN1CCc2c(c3ccccc3n2Cc2ccc(C(=O)NO)cc2)C1`, the z-score runs as follows: under setting [1], -0.165 (inactive); under setting [2], -0.118 (inactive); under setting [3], -0.0772 (inactive); under setting [4], 0.0302 (inactive). For the same compound, the cell count runs as follows: under setting [1], 5170; under setting [2], 5040; under setting [3], 4790; under setting [4], 4770.

Take `COc1cc(C(=O)NS(=O)(=O)c2ccccc2C)ccc1Cc1cn(C)c2ccc(NC(=O)OC3CCCC3)cc12`: the z-score was -0.169 (inactive) and the cell count amounted to 4650. Besides, under setting [5], the z-score is -0.186 (inactive) and the cell count amounted to 5870. Under setting [6], the z-score is 0.251 (inactive) and the cell count came to 5520. Moreover, under setting [7], the z-score is -0.394 (inactive) and the cell count is 5910. Further, under setting [4], the z-score is 0.0319 (inactive) and the cell count is 4990.

As to `Cn1cc(CNCC2CCN(c3ncc(C(=O)NO)cn3)CC2)c2ccccc21`, the outcome (library stock 400 µM) was “inactive; censored for cell count”, the outcome (library stock 2 mM) is “inactive; censored for cell count” and the outcome (library stock 10 mM) is “inactive; censored for cell count”. Besides, under setting [5], the z-score is 10.5 (active). For the same compound, the cell count under setting [5] came to 1710.

For the compound `Nc1nc(OC(c2ccc(-c3cccc(F)c3)cc2)C(F)(F)F)cc(-c2ccc(CC(N)C(=O)O)cc2)n1` (configuration not stated), the z-score under setting [5] was -0.00893 (inactive), the z-score under setting [6] is -0.406 (inactive), the z-score under setting [7] was -0.0477 (inactive) and the z-score under setting [4] is -0.333 (inactive). The cell count reads like this: under setting [5], 4780; under setting [6], 5340; under setting [7], 4660; under setting [4], 4880.

`CCCCCC(=O)CC[C@H]1C(=O)C[C@H](O)[C@@H]1C/C=C\CCCC(=O)O`: the z-score is 0.618 (inactive) and the cell count was 5420.

With `COc1cc(NS(C)(=O)=O)ccc1Nc1c2ccccc2nc2ccccc12`, the outcome by setting is: (library stock 2 mM) “inactive; censored for cell count”; (library stock 10 mM) “inactive; censored for cell count”. Moreover, the z-score is, setting by setting: under setting [5], 0.627 (inactive); under setting [6], 2.51 (active). For the same compound, the cell count came to 4290 under setting [5] and 2280 under setting [6].

In the case of `CN1CCN(c2ccc(Nc3c4ccccc4nc4ccccc34)cc2)CC1`, the outcome is “inactive; censored for cell count” (library stock 2 mM) and “inactive; censored for cell count” (library stock 10 mM). In addition, the z-score under setting [1] is 0.226 (inactive); the z-score under setting [5] is -0.0401 (inactive); the z-score under setting [2] is 0.109 (inactive); the z-score under setting [6] was 1.07 (inactive); the z-score under setting [3] was 0.208 (inactive). The cell count came out at 6220 under setting [1]; 5080 under setting [5]; 5990 under setting [2]; 4020 under setting [6]; 6120 under setting [3].

On to `CS(=O)(=O)Nc1ccc([N+](=O)[O-])cc1Oc1ccccc1`, for which the z-score is 1.64 (inactive) and the cell count is 4310.

Regarding `COCC(c1ccc(C(F)(F)F)cc1)N1CCN(C2(C)CCN(C(=O)c3c(C)ncnc3C)CC2)CC1C` (configuration not stated), the z-score runs as follows: under setting [5], -0.275 (inactive); under setting [6], -0.0621 (inactive); under setting [7], -0.0993 (inactive); under setting [4], 0.309 (inactive). Besides, the cell count runs as follows: under setting [5], 6100; under setting [6], 5370; under setting [7], 5980; under setting [4], 5030.

In the case of `CC(C(=O)Nc1cccc(N=Cc2c(O)ccc3ccccc23)c1)c1ccccc1` (configuration not stated), the z-score is -0.78 (inactive) and the cell count was found to be 5730.

Regarding `COc1ccccc1Oc1c(NS(=O)(=O)c2ccc(C)cn2)nc(-c2ccncc2)nc1OC`, the z-score reads like this: under setting [1], -0.0599 (inactive); under setting [2], -0.113 (inactive); under setting [3], 0.0903 (inactive); under setting [4], 0.0187 (inactive). For the same compound, the cell count was 7280 under setting [1], 6760 under setting [2], 7600 under setting [3] and 7550 under setting [4].

Take `CCCCCCCCCCCCCCCC(=O)OC[C@H](COP(=O)([O-])OCC[N+](C)(C)C)OC(=O)CCCCCCCC(=O)/C=C/C(=O)O`: the z-score is -0.738 (inactive) and the cell count is 5950.

With `CCCCC[C@H](O)/C=C/[C@@H]1[C@H](C/C=C\CCCC(=O)O)[C@@H](O)C[C@H]1O`, the z-score was -0.418 (inactive) and the cell count amounted to 5540.

For `O=C(Nc1ccc(S(=O)(=O)Nc2ccccc2Cl)c(Cl)c1)c1ccccn1`, the z-score was -0.0523 (inactive) under setting [5], 0.247 (inactive) under setting [6], 0.0843 (inactive) under setting [7] and -0.408 (inactive) under setting [4]. The cell count worked out at 5940 under setting [5], 5620 under setting [6], 5480 under setting [7] and 5970 under setting [4].

For `Cc1cc(Nc2ccc(NC(=O)c3ccc(Nc4ccnc5ccccc45)cc3)cc2)nc(N)n1`, the outcome (library stock 10 mM) was “inactive; censored for cell count”. Further, the z-score is -0.573 (inactive) under setting [5], -0.616 (inactive) under setting [6] and -0.871 (inactive) under setting [7]. The cell count runs as follows: under setting [5], 6440; under setting [6], 6580; under setting [7], 6140.

With `Cc1cc(Nc2cc(NC(=O)c3c(Cl)cccc3Cl)ccn2)nc(N)n1`, the result (library stock 10 mM) was inactive. Also, the z-score runs as follows: under setting [1], -0.552 (inactive); under setting [2], 2.25 (active); under setting [3], 7.34 (active). In addition, the cell count reads like this: under setting [1], 7000; under setting [2], 3680; under setting [3], 1560.

Consider `COc1ccc(C(=O)C(=O)c2ccccc2)cc1`, for which the z-score runs as follows: under setting [1], -0.147 (inactive); under setting [2], -0.127 (inactive); under setting [3], -0.0906 (inactive); under setting [4], -0.261 (inactive). The cell count was determined as 5340 under setting [1], 4770 under setting [2], 4920 under setting [3] and 4940 under setting [4].

These data come from PubChem BioAssay AID1645838 (ICCB-Longwood Screening Facility, Harvard Medical School, 2021).
